The results in this text go back to PubChem BioAssay (Tox21).

Assay [1] concerns the target Estrogen receptor (Homo sapiens) (UniProt P03372). Put plainly: qHTS assay to identify small molecule agonists of the estrogen receptor alpha (ER-alpha) signaling pathway in the presence of an antagonist (AID 1259383). Further: top concentration of the series differs between compounds; nearly all actives have a fitted effect of over 15% in size. A digest of the protocol:
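VM7Luc4E2 cells express endogenous full-length ER-alpha with an ERE-luciferase reporter and were hormone-deprived for 5 days. Compounds at 15 concentrations were added with 10.0nM ICI-182,780 for 22hr at 37C. Luminescence was read with ONE-Glo.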
On the technique in general: In qHTS, concentration-response curves come from the screen itself.

Assay [2] in a line: qHTS assay to identify small molecule agonists or antagonists of the thyroid stimulating hormone receptor (TSHR) signaling pathway - wild type cell line counter screen (AID 1259384). Summed up: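 Wild-type HEK293 cells were plated 18 h at 37 C/5% CO2, pin-dosed with compound plus Ro20-1724 medium, held 30 min at room temperature, then given cAMP-d2 and anti-cAMP-cryptate; fluorescence was read after 1 h. Fifteen concentrations, triplicate.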

In assay [3] the target is Thyrotropin receptor (Homo sapiens) (UniProt P16473). Put plainly: qHTS assay to identify small molecule antagonists of the thyroid stimulating hormone receptor (TSHR) signaling pathway (AID 1259385). Further: nearly all actives have a fitted effect of over 20% in size. A digest of the protocol: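 TSHR-HEK293 cells were plated and held 18 h at 37C/5% CO2, then given compound plus Ro20-1724 and stimulated with TSH at 1.5 ng/mL final. After 30 min at room temperature, cAMP was detected with cAMP-d2/anti-cAMP-cryptate (1 h) by fluorescence.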

A short description of assay [4]: qHTS assay to identify small molecule agonists of the estrogen receptor alpha (ER-alpha) signaling pathway in the presence of an antagonist - cell viability counter screen (AID 1259386; active means well fitted curve in the direction sought with a large enough effect in the repeat runs; an effect the other way counts as inactive or inconclusive;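 further: series mostly up to about 92 µM; cells exposed to compounds for 22 h at 37 °C before the viability read; nearly all actives have a fitted effect of over 30% in size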). A digest of the protocol: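 Cell viability in VM7Luc4E2 cells (endogenous full-length ER-alpha) measured by CellTiter-Fluor fluorescence in the same wells as the luciferase screen. Cells pre-cultured 5 days in charcoal-stripped serum, then treated 22 h with compounds at 15 concentrations plus 10.0nM ICI-182,780.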

Assay [5] addresses Progesterone receptor (Homo sapiens) (UniProt P06401). Put plainly: qHTS assay to identify small molecule agonists of the progesterone receptor (PR) signaling pathway (AID 1346784). Further: nearly all actives have a fitted effect of over 30% in size. A digest of the protocol: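 Compounds were tested for PR agonism in HEK 293T cells bearing a beta-lactamase gene under UAS control. Treatment lasted 16 hr at 37C; signal came from fluorescence of a FRET substrate.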

The target is the same in assay [6]. Put plainly: qHTS assay to identify small molecule antagonists of the progesterone receptor (PR) signaling pathway (AID 1346795; active means well fitted inhibition curve with a large enough effect in the signal ratio in the repeat runs, not every such curve was filed as active; the % refers to the signal ratio; further: potency means the concentration at half of the fitted maximal effect). Summed up: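 In HEK293T cells bearing the PR-UAS-bla reporter, compound effects on promegestone-driven (1 nM) beta-lactamase expression are assessed after 16 hr using a fluorescent FRET substrate incubated 2 hr at room temperature.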

Assay [7] can be described thus: qHTS assay to identify small molecule agonists of the progesterone receptor (PR) signaling pathway - cell viability counter screen (AID 1346799). Further: nearly all actives have a fitted effect of over 45% in size. A digest of the protocol: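 Here, 3,000 PR-UAS-bla HEK293T cells per well were treated with compounds for 16 hr after a 6 hr preincubation at 37C and 5% CO2; cell viability is the CellTiter-Glo luminescence signal.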
Assay [8] can be described thus: qHTS assay to identify small molecule antagonists of the TGF-beta/Smad signaling pathway - cell viability counter screen (AID 1346824; active means well fitted curve in the direction sought with a large enough effect in the repeat runs; an effect the other way counts as inactive or inconclusive; further: nearly all actives have a fitted effect of over 50% in size). A digest of the protocol:
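SBE-bla HEK 293T cells were plated overnight at 37 C, then given compounds in DMSO plus TGF-beta1 (added as 0.25 ng/mL solution) for 5 hr. After the bla read, CellTiter-Glo was added to the same wells and luminescence read after 30 min at room temperature.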

Assay [9] in a line: qHTS assay to identify small molecule agonists of the TGF-beta/Smad signaling pathway - cell viability counter screen (AID 1346829; active means well fitted curve in the direction sought with a large enough effect in the repeat runs; an effect the other way counts as inactive or inconclusive; further: top concentration of the series differs between compounds; nearly all actives have a fitted effect of over 45% in size). Summed up: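 Here the cytotoxicity of library compounds is measured in SBE-bla HEK 293T cells treated for 5 hr, using CellTiter-Glo added to wells already read for the beta-lactamase reporter.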
A short description of assay [10]: qHTS assay to identify small molecule antagonists of the progesterone receptor (PR) signaling pathway - cell viability counter screen (AID 1346798; active means well fitted curve in the direction sought with a large enough effect in the repeat runs; an effect the other way counts as inactive or inconclusive; further: series mostly up to about 92 µM; nearly all actives have a fitted effect of over 50% in size). Summed up:
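Following a 4 hr attachment, PR-UAS-bla HEK293T cells in charcoal-stripped FBS medium were exposed to compounds with R5020 for 16 hr; CellTiter-Glo was added and luminescence read after 30 min at room temperature.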

A number with no mark means an inactive call. Records with an inconclusive call do not appear. Calls of active or inactive are those of the source. Unless noted, the call rests on the fitted dose curve.
On the % scale 0 is the no-effect control and ±100 the full control effect.

Progesterone receptor (Homo sapiens), sequence (P06401 whole entry, looked up): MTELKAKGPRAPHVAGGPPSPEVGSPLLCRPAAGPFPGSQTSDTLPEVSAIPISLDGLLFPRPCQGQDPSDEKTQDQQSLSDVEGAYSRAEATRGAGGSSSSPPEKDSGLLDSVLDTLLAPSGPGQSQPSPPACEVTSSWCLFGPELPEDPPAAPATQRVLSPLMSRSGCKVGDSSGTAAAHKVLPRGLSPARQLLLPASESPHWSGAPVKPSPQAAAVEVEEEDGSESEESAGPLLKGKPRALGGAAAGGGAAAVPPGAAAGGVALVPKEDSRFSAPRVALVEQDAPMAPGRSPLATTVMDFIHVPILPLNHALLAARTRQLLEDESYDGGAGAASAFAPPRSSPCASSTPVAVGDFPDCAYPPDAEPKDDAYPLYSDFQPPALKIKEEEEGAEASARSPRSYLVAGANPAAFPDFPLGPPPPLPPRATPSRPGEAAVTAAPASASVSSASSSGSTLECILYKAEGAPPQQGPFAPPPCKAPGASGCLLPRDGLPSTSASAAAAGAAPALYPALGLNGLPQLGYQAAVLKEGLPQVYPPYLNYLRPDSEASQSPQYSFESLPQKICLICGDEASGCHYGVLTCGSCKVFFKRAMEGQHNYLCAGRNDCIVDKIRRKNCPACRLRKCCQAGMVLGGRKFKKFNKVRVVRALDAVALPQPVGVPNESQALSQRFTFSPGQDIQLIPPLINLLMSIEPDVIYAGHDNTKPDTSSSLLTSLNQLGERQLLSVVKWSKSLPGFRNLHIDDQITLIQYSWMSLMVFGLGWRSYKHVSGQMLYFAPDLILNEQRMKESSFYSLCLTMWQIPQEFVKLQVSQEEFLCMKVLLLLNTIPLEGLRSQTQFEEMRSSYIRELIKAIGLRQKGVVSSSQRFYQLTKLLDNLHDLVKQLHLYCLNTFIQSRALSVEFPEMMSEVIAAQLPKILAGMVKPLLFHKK
Thyrotropin receptor (Homo sapiens), sequence (P16473 whole entry, looked up): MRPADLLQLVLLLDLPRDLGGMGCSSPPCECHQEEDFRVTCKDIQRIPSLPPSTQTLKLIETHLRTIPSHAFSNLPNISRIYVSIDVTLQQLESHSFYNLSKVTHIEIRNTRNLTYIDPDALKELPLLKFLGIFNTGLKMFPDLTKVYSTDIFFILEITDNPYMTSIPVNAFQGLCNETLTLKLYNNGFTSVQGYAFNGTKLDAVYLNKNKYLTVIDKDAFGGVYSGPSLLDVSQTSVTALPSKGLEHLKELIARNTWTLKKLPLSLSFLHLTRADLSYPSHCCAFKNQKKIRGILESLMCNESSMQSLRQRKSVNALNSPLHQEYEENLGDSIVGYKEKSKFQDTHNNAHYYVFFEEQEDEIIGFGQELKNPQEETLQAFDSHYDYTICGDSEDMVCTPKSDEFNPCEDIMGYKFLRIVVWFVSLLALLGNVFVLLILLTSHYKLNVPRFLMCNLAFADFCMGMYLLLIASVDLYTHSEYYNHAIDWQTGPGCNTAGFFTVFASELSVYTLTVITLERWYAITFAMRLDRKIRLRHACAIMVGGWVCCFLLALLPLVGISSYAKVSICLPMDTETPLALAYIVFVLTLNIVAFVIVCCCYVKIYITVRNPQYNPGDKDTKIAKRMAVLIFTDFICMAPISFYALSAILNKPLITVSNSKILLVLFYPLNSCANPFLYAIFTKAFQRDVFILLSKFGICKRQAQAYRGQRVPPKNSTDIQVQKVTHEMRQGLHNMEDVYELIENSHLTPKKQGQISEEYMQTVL
Estrogen receptor (Homo sapiens), sequence (P03372 whole entry, looked up): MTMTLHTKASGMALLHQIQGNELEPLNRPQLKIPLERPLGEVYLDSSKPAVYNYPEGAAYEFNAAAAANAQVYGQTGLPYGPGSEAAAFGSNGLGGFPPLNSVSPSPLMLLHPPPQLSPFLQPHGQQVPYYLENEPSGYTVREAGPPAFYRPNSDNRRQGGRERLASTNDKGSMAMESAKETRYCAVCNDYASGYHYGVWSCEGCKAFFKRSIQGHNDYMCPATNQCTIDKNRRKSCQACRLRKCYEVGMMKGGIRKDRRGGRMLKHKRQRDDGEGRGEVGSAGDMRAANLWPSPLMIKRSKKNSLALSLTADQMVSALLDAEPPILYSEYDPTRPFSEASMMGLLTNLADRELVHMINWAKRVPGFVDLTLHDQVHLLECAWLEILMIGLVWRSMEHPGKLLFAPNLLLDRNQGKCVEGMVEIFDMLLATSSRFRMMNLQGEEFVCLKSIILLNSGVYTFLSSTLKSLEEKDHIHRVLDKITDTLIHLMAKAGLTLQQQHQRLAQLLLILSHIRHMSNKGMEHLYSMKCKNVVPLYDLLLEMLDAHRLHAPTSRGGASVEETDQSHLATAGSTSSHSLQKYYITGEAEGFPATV

In the case of `C[n+]1ccccc1/C=N/O`, the Potency result in assay [1], in [5], in assay [6] and in assay [7] was “inactive” throughout. In addition, the outcome in assay [2], in [3], in [4], in assay [8] and in assay [9] was inactive.

`Cc1cc(=O)oc2cc(O[C@@H]3SC[C@@H](O)[C@H](O)[C@H]3O)ccc12`: the Potency result in [1], in assay [5], in assay [6] and in assay [7] was “inactive” in each case. Also, the molecule was called inactive in [2], in [3], in assay [4], in [10], in [8] and in assay [9].

Regarding `CCCCC(O)/C=C(C)/C=C/C=C/C(=O)N1CCCC1=O` (stereo not given), the Potency entry in [1], in assay [5] and in assay [6] was “inactive” in each case. Also, the call in assay [2], in assay [3], in assay [4], in assay [10], in [8] and in [9] was inactive.

On to `CCCCN=C(N)N=C(N)N`, for which the Potency result in [1], in assay [5], in assay [6] and in assay [7] was “inactive” throughout. In addition, the molecule was called inactive in assay [2], in [3], in [4], in [10], in assay [8] and in [9].

With `CCN1CCN(C(=O)N[C@@H](C(=O)N[C@@H]2C(=O)N3C(C(=O)O)=C(CSc4nnnn4C)CS[C@H]23)c2ccc(O)cc2)C(=O)C1=O`, the Potency entry in assay [1] and in assay [7] was “inactive” each time. Besides, the outcome in assay [2], in [3], in assay [4], in assay [10] and in [9] was inactive.

For the molecule `CN(C)c1cc(NC(=O)CNC(C)(C)C)c(O)c2c1C[C@H]1C[C@H]3[C@H](N(C)C)C(=O)C(C(N)=O)=C(O)[C@@]3(O)C(=O)C1=C2O`, the Potency entry in assay [1], in [5], in [6] and in assay [7] was “inactive” throughout. Further, the outcome in assay [2], in [4], in assay [10] and in assay [8] was inactive.

For the molecule `N=C(N)S(=O)O`, the Potency entry in assay [1] and in assay [7] was “inactive” throughout. For the same molecule, the result in assay [2], in assay [3], in assay [4], in [10], in assay [8] and in assay [9] was inactive.

For the molecule `CCOC(=O)[C@H](CCc1ccccc1)N[C@H]1CS[C@H](c2cccs2)CN(CC(=O)O)C1=O`, the Potency entry in [1] and in assay [7] was “inactive” throughout. In addition, the molecule was called inactive in assay [2], in assay [3], in assay [4], in [8] and in assay [9].

Consider `CC(C)C[P+](C)(CC(C)C)CC(C)C`, for which the Potency entry in assay [1], in [5] and in assay [7] was “inactive” throughout. The outcome in assay [2], in assay [3], in assay [4], in assay [10], in [8] and in assay [9] was inactive.

`N#CC1(N)CCCCC1`: the Potency entry in assay [1], in assay [5], in assay [6] and in assay [7] was “inactive” in each case. Moreover, the molecule was called inactive in assay [2], in assay [4], in [10], in assay [8] and in assay [9].

For `CCC(C)c1nccnc1OC` (stereo not given), the Potency entry in assay [1] and in assay [7] was “inactive” throughout. Also, the molecule was classed as inactive in [2], in [3], in assay [4], in [10], in assay [8] and in assay [9].

`CN(C)CCc1c[nH]c2ccc(CS(=O)(=O)N3CCCC3)cc12`: the Potency entry in assay [1], in assay [5], in [6] and in assay [7] was “inactive” each time. The call in assay [2], in assay [4], in [10], in assay [8] and in assay [9] was inactive.

Consider `CC(=O)c1ccc2ccc3ccccc3c2c1`, for which the Potency entry in assay [1] and in [5] was “inactive” each time. Also, the molecule was called inactive in [2], in [3], in assay [4], in [8] and in assay [9]. The Potency in assay [6] is 9.63 µM (active).

On to `COC(=O)c1ccc(NC(C)=O)cc1OC`, for which the Potency entry in [1], in assay [5], in assay [6] and in assay [7] was “inactive” throughout. The call in assay [2], in assay [4], in [10], in assay [8] and in assay [9] was inactive.

For the molecule `O=C(CCBr)N1CCN(C(=O)CCBr)CC1`, the Potency result in assay [1], in assay [5] and in assay [7] was “inactive” in each case. In addition, the result in assay [2], in [3], in [4], in assay [8] and in assay [9] was inactive.

Consider `CC(O)CCCCn1c(=O)c2c(ncn2C)n(C)c1=O` (stereo not given), for which the Potency entry in assay [1], in assay [5] and in [7] was “inactive” throughout. In addition, the outcome in assay [2], in [3], in [4], in [8] and in assay [9] was inactive.

For `C[C@]12C=CC(=O)C=C1[C@@H](F)C[C@@H]1[C@@H]2[C@@H](O)C[C@@]2(C)[C@H]1CC[C@]2(O)C(=O)CO`, the Potency entry in [1] and in [7] was “inactive” throughout. Besides, the result in assay [2], in assay [3], in assay [4], in assay [10], in assay [8] and in [9] was inactive.

For `C=CCCCCCCCCCCCCCC`, the activation in assay [1] was -0.0008% [at 19 µM]. Moreover, the cAMP activity change in [2] is 3.16% [at 18.9 µM]. The figures for the activity change, negative = inhibition in assay [3] and in assay [6] were 0.749% [at 19 µM] and 7.49% [at 18.9 µM], respectively. Moreover, the activity change, negative = cytotoxicity was 1.42% [at 19 µM] in assay [4], 6.76% [at 18.9 µM] in [10] and 11.1% [at 19 µM] in assay [7]. For the same molecule, in assay [8], the viability change, negative = cytotoxic is -0.4% [at 15.8 µM].

As to `CCCCS`, the Potency entry in [1], in assay [5], in assay [6] and in assay [7] was “inactive” in each case. Moreover, the outcome in assay [2], in assay [4], in [10], in [8] and in [9] was inactive.

Regarding `CCCc1ccc(O)c(OC)c1`, the Potency result in assay [1], in assay [5], in assay [6] and in assay [7] was “inactive” throughout. Besides, the molecule was classed as inactive in assay [2], in assay [4], in [10], in assay [8] and in assay [9].

Turning to `CC(C)(C)C(=O)NCCCC(=O)O`, the Potency result in [1] and in [7] was “inactive” throughout. The result in assay [2], in assay [3], in assay [4], in assay [10], in [8] and in [9] was inactive.

For `COCc1nnc(-c2ccc[n+]([O-])c2)n1-c1c(Cl)c(Cl)cc2[nH]c(=O)c(=O)[nH]c12`, the Potency entry in [1], in assay [5] and in [7] was “inactive” throughout. Besides, the molecule was called inactive in assay [2], in assay [3], in assay [4], in assay [10], in [8] and in assay [9].

Take `Cc1ccc(NC(N)=O)cc1`: the Potency result in [1], in assay [5], in assay [6] and in assay [7] was “inactive” throughout. In addition, the call in assay [2], in assay [4], in assay [10] and in assay [8] was inactive.

With `O=CN1CCCCC1`, the Potency entry in assay [1], in [5], in assay [6] and in assay [7] was “inactive” each time. Moreover, the call in assay [2], in assay [4], in [10], in assay [8] and in [9] was inactive.

On to `CCCCNCC`, for which the Potency entry in assay [1], in [5], in [6] and in assay [7] was “inactive” throughout. For the same molecule, the molecule was classed as inactive in assay [2], in assay [4], in assay [10] and in [8].

For `C[C@@H]1CC[C@@]2(OC1)O[C@H]1C[C@H]3[C@@H]4CC[C@H]5C[C@@H](O)CC[C@]5(C)[C@H]4CC(=O)[C@]3(C)[C@H]1[C@@H]2C`, the activation in [1] is 0.597% [at 8.39 µM]; in [5], -0.697% [at 8.39 µM]. Moreover, the cAMP activity change in assay [2] was -0.224% [at 8.39 µM]. Also, the activity change, negative = cytotoxicity in assay [4] was 0.111% [at 8.39 µM]; in assay [10] it was 12.3% [at 8.39 µM]; in [7] it was 3.64% [at 8.39 µM]; in [9], -1.03% [at 6.97 µM]. Further, the activity change, negative = inhibition in assay [6] is 17.4% [at 8.39 µM]. Besides, the viability change, negative = cytotoxic in [8] was -1.38% [at 6.97 µM].

Consider `C[C@@H]1NC(=O)[C@@H](N)CNC(=O)[C@H](C2CCNC(N)=N2)NC(=O)/C(=C/NC(N)=O)NC(=O)[C@H](CNC(=O)C[C@@H](N)CCCN)NC1=O` (stereo not given in full), for which the activation was 1.04% [at 0.349 µM] in assay [1] and -1.98% [at 0.349 µM] in assay [5]. In assay [2], the cAMP activity change is -0.133% [at 0.349 µM]. In addition, the activity change, negative = cytotoxicity in assay [4] is -0.264% [at 0.349 µM]; in assay [10] it was 0.0667% [at 0.348 µM]; in [7], -15.7% [at 0.349 µM]; in assay [9], -5.87% [at 0.29 µM]. Also, the activity change, negative = inhibition in assay [6] was 9.13% [at 0.348 µM]. The viability change, negative = cytotoxic in [8] was 13.5% [at 0.29 µM].
